LGR2 antag = Drosophila LGR2 receptor signaling inhibition; inhibition, % at 9.99 µM; HEK293 LGR2, CRE-luciferase, bursicon-stimulated, 4 h; hit rate 0.35% among 380,000;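 active = drop in luminescence signal, shown as inhibition above about 50% in the replicate tests, limit read from the data, passing the limit was not always enough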;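 also: agonist challenge used bursicon conditioned medium at about half maximal strength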
SENP8 block-1 = inhibitors of human SENP8 protease. hit rate 1.2% among 330,000. Q96LD8. inhibition, % at 10 µM. AID 2540. purified SENP8, Z-RLRGG-aminoluciferin cleavage, luminescence; in the data active = inhibition above about 50%
Target sequence (Q96LD8 whole entry, looked up): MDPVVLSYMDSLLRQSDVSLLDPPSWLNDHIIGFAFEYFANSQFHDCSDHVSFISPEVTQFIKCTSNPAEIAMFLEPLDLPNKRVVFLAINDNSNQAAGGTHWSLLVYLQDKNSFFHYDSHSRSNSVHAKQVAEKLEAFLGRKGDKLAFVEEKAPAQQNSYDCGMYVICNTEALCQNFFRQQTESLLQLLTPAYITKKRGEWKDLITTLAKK
SENP6 block = blocks the human protease SENP6; Q9GZR1; Recombinant SENP6 catalytic domain, aminoluciferin luminescence; inhibition, % at 10 µM; hit rate 1.8% among 330,000;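 active = inhibition above about 50% at the single tested dose, limit read from the data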;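 also: plate controls were DMSO wells with enzyme for no effect and DMSO wells lacking enzyme for full effect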
SENP7 inh = inhibitors of human SENP7 protease; inhibition, % at 5 µM; hit rate 1.5% among 330,000; recombinant SENP7, Z-RLRGG-aminoluciferin luminescence, 40 min; Q9BQF6;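 active = inhibition above about 50% at the single test dose, limit read from the data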;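 also: plate controls were DMSO with enzyme for no effect and no enzyme buffer wells for full effect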
Target sequence (Q9BQF6 706-1050 limits assumed): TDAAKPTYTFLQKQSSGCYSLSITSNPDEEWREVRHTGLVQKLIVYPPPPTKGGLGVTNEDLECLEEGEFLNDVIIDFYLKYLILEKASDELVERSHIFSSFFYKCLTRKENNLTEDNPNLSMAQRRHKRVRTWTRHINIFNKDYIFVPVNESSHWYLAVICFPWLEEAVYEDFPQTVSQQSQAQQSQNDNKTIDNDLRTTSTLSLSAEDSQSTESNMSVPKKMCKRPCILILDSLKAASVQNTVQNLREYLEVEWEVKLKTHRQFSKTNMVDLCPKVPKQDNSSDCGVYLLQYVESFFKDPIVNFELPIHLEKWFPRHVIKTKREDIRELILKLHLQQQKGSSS
SENP8 block-2 = SENP8 (human) protease inhibition | recombinant SENP8, Nedd8 substrate fluorescence | inhibition, % at 20 µM | hit rate 0.64% among 360,000; in the data active = inhibition mostly above about 40%, no sharp cut-off; inactive = mostly below about 27%
HSP90 inh = inhibitors of HSP90 luciferase refolding in rabbit reticulocyte lysate; luciferase refolding luminescence, 3 h; hit rate 0.91% among 290,000; inhibition, % at 5.6 µM; AID 1789;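 active = inhibition above the screen-wide mean plus 3 SD, computed separately per campaign, cut at about 16% in these data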;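 also: 0% = DMSO wells and 100% = 60 µM geldanamycin wells; inhibitors lower the luminescence because luciferase stays unfolded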
HSP90 confirm = confirmation of HSP90 inhibitors. shares compounds with HSP90 inh. inhibition, % at 5.9 µM. rabbit reticulocyte lysate, luciferase refolding luminescence, 3 h. hit rate 64% among 2,300; in the data active = inhibition above about 18%;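 also: 0% = vehicle wells and 100% = reference inhibitor wells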
FLuc counter = blocks native firefly luciferase in HSP90 counter-screen; AID 1847; shares compounds with HSP90 inh; hit rate 48% among 2,300; purified native firefly luciferase, luminescence; inhibition, % at 5.9 µM;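 active = inhibition above the mean inhibition of all tested sample wells plus 3 SD, cut at about 10% in these data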;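 also: 0% = DMSO with luciferase and 100% = wells lacking luciferase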
* marks the source's active call; other numbers are inactive results; . = no result shown. Most compounds without a hit are left out; they make up all but 2.3% or so of the library.

SMILES	LGR2 antag	SENP8 block-1	SENP6 block	SENP7 inh	SENP8 block-2	HSP90 inh	HSP90 confirm	FLuc counter
COc1ccc2c3c(n(C)c2c1)[C@H](CO)N(C(C)=O)CC31CN(Cc2nccs2)C1	-11	.	.	.	.	.	.	.
Cc1cc2ccccc2c(=O)n1CC(=O)NCC(=O)N(C)Cc1ccccc1	.	0	-6	8	-62	-1	.	.
Cc1nc(N)sc1-c1csc(N(C)c2ccc(O)cc2)n1	6	-9	6	-4	17	27*	-10	-21
C/C(=N/Nc1ccc(C(=O)O)cc1)c1ccc2c(c1)Nc1ccccc1S2	-42	.	.	.	-492	.	.	.
CCN(CC)c1ccc(/C=N/NC(=O)c2ccc3c(c2)OCCO3)cc1	-2	7	-8	0	-446	5	.	.
CC(C)=CCC/C(C)=C/CC/C(C)=N/O	.	0	25	1	20	4	.	.
COCCn1c(C)cc(C2=NNC(=Nc3ccccc3F)SC2)c1C	.	6	8	3	2	77*	62*	55*
O=C(O)c1cc(N/N=C/c2ccc3c(c2)OCCO3)ccc1Cl	71*	.	.	.	-69	39*	87*	82*
Cc1noc(C)c1NC(=O)N[C@H]1CC[C@@H](CC(=O)NCCCN(C)C)O[C@@H]1CO	-14	.	.	.	.	.	.	.
CN(C)c1ccc(CNCCC(Cc2ccccc2)c2ccco2)cc1 (stereo not drawn)	11	4	-7	4	14	19*	5	-2
CCC(=O)C1CCCN(C(=O)c2ccc3nc(-c4cccc(OC)c4)oc3c2)C1 (stereo not drawn)	-53	-6	24	10	-2	25*	32*	15*
CCCNC(=O)N1C[C@H](O)COC[C@@H]2O[C@H](CC(=O)N[C@H]3CCN(Cc4ccccc4)C3)CC[C@H]21	0	.	.	.	.	.	.	.
O=C(O)c1cc(N/N=C/c2cccs2)ccc1Cl	.	12	36	4	.	24*	67*	21*
COc1cccc(C(=O)N2C[C@H]3[C@@H](c4ccccc42)[C@@H](CO)N3C(=O)c2cccc(F)c2)c1	-5	.	.	.	.	.	.	.
Clc1cccc(-c2ccc(CNCCCN3CCOCC3)o2)c1	-8	-8	8	-9	10	27*	1	-4
CCC(=O)c1ccc(O)cc1	3	-5	-8	-4	8	4	.	.
NC(=S)n1[nH]c(-c2ccc([N+](=O)[O-])cc2)c(N=Nc2cccc([N+](=O)[O-])c2)c1=O	-1	.	.	.	38	3	.	.
Cc1cc(C(=O)CSc2nncs2)c(C)n1Cc1ccco1	2	-7	-8	3	9	22*	55*	41*
C/C(=N\Nc1ccc(C(=O)O)cc1)c1ccc2c(c1)Nc1ccccc1S2	-50	3	14	1	-393	24*	28*	-29
CC(=N\NC(=O)c1ccccc1)/C(=N/O)C(=O)Nc1ccccc1	22	4	-22	1	8	73*	-1	-5
O=C(O)c1ccc2nc(-c3ccccc3)c(-c3ccccc3)nc2c1	2	-2	7	8	-172	42*	51*	37*
CC=Cc1ccc2n(c1=O)C[C@H]1[C@H](CO)[C@@H](C(=O)NCC)N(C(=O)CC3CC3)[C@@H]21 (mixture of isomers)	-13	.	.	.	.	.	.	.
COc1ccc2c3c(n(C)c2c1)[C@H](CO)N(C(C)=O)CC31CN(C(=O)Nc2ccc(F)cc2)C1	-5	.	.	.	.	.	.	.
CN1[C@@H]2c3ccc(C4=CCCCC4)c(=O)n3C[C@@H]2[C@@H](CO)[C@@H]1C(=O)NCc1ccccc1	2	.	.	.	.	.	.	.
CCC(=O)N1CCc2cc(S(=O)(=O)CCC(=O)NCc3ccco3)ccc21	-6	-4	-9	9	4	23*	-6	-10
SMILES	LGR2 antag	SENP8 block-1	SENP6 block	SENP7 inh	SENP8 block-2	HSP90 inh	HSP90 confirm	FLuc counter
Cc1cccc(-c2onc3ccc(C(=O)/C=C/N(C)C)cc23)c1	20	-6	3	-5	-9	39*	-3	-8
CN1CCN(C2=C(NS(=O)(=O)c3ccccc3)C(=O)c3ccccc3C2=O)CC1	.	30	49	35	31	5	.	.
C[C@H](CO)N1C[C@H](C)[C@@H](CN(C)S(=O)(=O)c2ccccc2)Oc2ccc(N(C)C)cc2CC1=O	3	.	.	.	.	.	.	.
Cc1ccccc1C(=O)N1CCC(C(=O)NC2CCCCCC2)CC1	-5	-4	5	5	2	20*	-2	-9
Cc1ccc(S(=O)(=O)/N=C2/C=C(Sc3ncn[nH]3)C(=O)c3ccccc32)cc1	.	.	.	.	-12	89*	38*	45*
COc1ccc(C(=O)Nn2c(SCC(=O)N3CCC(C)CC3)nc3ccccc3c2=O)cc1	.	13	10	-4	-5	73*	71*	67*
C[C@@H]1CCCCO[C@@H](CN(C)C(=O)Nc2ccc(F)cc2)[C@@H](C)CN([C@H](C)CO)C(=O)c2cc(NC(=O)C3CCCCC3)ccc2O1	4	.	.	.	.	.	.	.
Cc1noc(C)c1S(=O)(=O)Nc1ccc2c(c1)C(=O)N([C@H](C)CO)C[C@@H](C)[C@H](CN(C)Cc1ccc3c(c1)OCO3)OCCCC[C@H](C)O2	-11	.	.	.	.	.	.	.
COC(=O)c1ccccc1NC(=O)c1noc2c1CCCC2	.	-6	-9	-2	10	3	.	.
CCc1cc(OCCN(C)C)ccc1Cl	-1	0	-9	1	7	-1	.	.
CN(C)c1ccc(NC(=O)c2cnsn2)cc1	71*	-2	-28	22	25	26*	48*	40*
Cn1ccnc1SCc1cn2cc(Br)ccc2n1	.	-8	1	6	13	18*	40*	34*
C[C@H]1CN([C@@H](C)CO)C(=O)c2cccc(NC(=O)Nc3ccccc3)c2O[C@@H]1CN(C)Cc1ccncc1	-15	.	.	.	.	.	.	.

From PubChem BioAssay
